# Bioassay records (PubChem BioAssay)
# TbPYK inhibitor: T. brucei pyruvate kinase inhibition. TbPYK enzyme, Kinase-Glo Plus ATP luminescence, 45 min. Potency, µM (titrated, usually from 76.8 µM), inactives show at the top dose activity, negative = inhibition, hits mostly inhibitors. hit rate 0.12% among 410,000. AID 624173; also: potency is read from the fitted curve at half-maximal effect; % is scaled to controls: 0 for no effect and ±100 for the full control effect; nearly all actives have a fitted effect of over 50% in size
#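 T. brucei PYK with substrate was exposed to pin-transferred compounds across a concentration series, then started with 130 uM ADP (final). After 45 min at room temperature, Kinase-Glo Plus luminescence was read, normalized and curve-fitted.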
# FBPA Giardia inh: Giardia lamblia aldolase inhibition | purified Giardia FBPA | AID 2451 | hit rate 0.71% among 290,000 | Potency, µM (titrated, usually from 59.6 µM), for the others: top-dose activity, negative = inhibition, hits mostly inhibitors; also: potency is read from the fitted curve at half-maximal effect; % is scaled to controls: 0 for no effect and ±100 for the full control effect; nearly all actives have a fitted effect of over 55% in size
# Target sequence (A8B2U2 whole entry, looked up): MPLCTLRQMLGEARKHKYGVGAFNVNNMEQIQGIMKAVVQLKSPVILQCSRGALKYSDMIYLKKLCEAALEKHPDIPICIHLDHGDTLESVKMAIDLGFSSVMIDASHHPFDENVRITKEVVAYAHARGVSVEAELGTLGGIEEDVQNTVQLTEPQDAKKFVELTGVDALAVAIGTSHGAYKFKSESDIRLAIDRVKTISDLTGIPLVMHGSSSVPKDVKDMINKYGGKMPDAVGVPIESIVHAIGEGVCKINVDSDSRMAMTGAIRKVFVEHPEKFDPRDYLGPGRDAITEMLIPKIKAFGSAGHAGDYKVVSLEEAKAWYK
#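 Giardia FBPA (40 nM reagent) was preincubated 10 min at RT with compound (up to 57.5 uM final), then substrate plus GAPDH/TPI/NAD/arsenate coupling system with diaphorase/resazurin was added; resorufin fluorescence (525/598 nm) was read after 20 min.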
# Cycloheximide cs: counter-screen hit for Shiga toxin inhibitors, cycloheximide; cell reporter, cycloheximide protein synthesis inhibition counterscreen; max response, %; hit rate 12% among 300,000; in the data active = max response mostly above about 13%, no sharp cut-off; inactive = mostly below about 14%; also: read at 38.3 µM for the half of the compounds with a filed dose; 0% is about no effect
# RE007 growth inh: less growth of the S. pombe RE007 Vpr strain; AID 651644; S. pombe RE007 Vpr strain, BacTiter-Glo ATP luminescence, 24 h; Potency, µM (top dose mostly 92.2 µM), for inactives: at the top dose activity change, negative = less growth, actives largely listed as inhibitors; hit rate 0.21% among 360,000; active = well fitted falling curve with a large enough effect; inconclusive = small, poorly fitted or top-dose-only effect; inactive = no such curve, though single readings can be large or run the other way; also: potency is read from the fitted curve at half-maximal effect; % is scaled to controls: 0 for no effect and ±100 for the full control effect; nearly all actives have a fitted effect of over 50% in size
#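 Fission yeast strain RE007, carrying one chromosomally integrated HIV-1 vpr copy, was seeded at OD 0.01 in PMG+AL medium with 23 nL pinned compound. After 24 h at 30 °C and 99% humidity, viability was read by BacTiter-Glo luminescence.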
# LmPK inh: LmPK (Leishmania mexicana) enzyme inhibition | AID 1721 | Potency, µM (top dose mostly 57.5 µM), inactives show at the top dose activity change, negative = inhibition, most hits filed as inhibitors | purified LmPK, Kinase-Glo ATP luminescence, 1 h | Q27686 | hit rate 0.37% among 290,000; also: potency is read from the fitted curve at half-maximal effect; % is scaled to controls: 0 for no effect and ±100 for the full control effect
#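 Pyruvate kinase activity monitored as ATP production (luciferase luminescence). Conditions: 0.1 nM enzyme, 0.5 mM PEP, 0.1 mM ADP, 1 h, RT; normalized against uninhibited and no-enzyme wells.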
# Shiga toxin inh: inhibitors of Shiga toxin in Vero cells | hit rate 9.2% among 290,000 | inhibition, % at 38.7 µM | AID 2315 | Vero cells, Shiga toxin protein synthesis inhibition reporter; in the data active = inhibition mostly above about 28%, no sharp cut-off; inactive = mostly below about 43%; also: 0% is about no effect
# * hit, by the source's call; ? = inconclusive; / = no result shown; + = active, no number. This excerpt belongs to a sample that is enriched for hits. Unless noted, calls follow the shape of the dose curve; as a rule, active = well fitted curve in the direction sought with a large enough effect; inconclusive = small, poorly fitted or top-dose-only effect, or another doubt; inactive = no such curve, though single readings can be large; an effect the other way counts as inactive or inconclusive.
SMILES,TbPYK inhibitor,FBPA Giardia inh,Cycloheximide cs,RE007 growth inh,LmPK inh,Shiga toxin inh
COc1cc(CN(C(=O)COc2ccc(C)cc2)c2ccccn2)cc(OC)c1OC,-8.1%,/,/,/,/,/
Fc1ccccc1CCNCc1cccc2ccccc12,-0.7%,-7.1%,17.8*,-0.4%,-1.5%,26.3
O=C(O)c1cccc(NC(=S)N/N=C/c2ccccc2OCc2ccc(Br)cc2)c1,-12.5%,4.0%,15.9*,10.3%,1.5%,69.0
O=C(COCc1cc(-c2cccs2)on1)N1CCN(c2ccccc2)CC1,0.8%,/,/,/,/,/
CC(C)c1ccc(NC(=O)C2CC2c2ccccc2)cc1 (configuration not stated),0.0%,5.0%,18.2*,9.0%,-6.5%,17.6
COCc1c(C(=O)Nc2nc(C)cs2)oc2ccccc12,0.6%,-7.9%,24.8*,-9.8%,5.6%,43.6*
COc1ccc(NC(=S)c2ccccc2)cc1,-12.0%,-5.6%,53.4*,-16.2%,-1.0%,71.3*
CCn1c(O)c(C=Nc2ccccc2)sc1=O,2.4%,0.7%,7.4,54.8%,-0.2%,35.2
Cc1cc(NC(=O)c2ccc(-c3ccccc3F)o2)no1,-8.4%,-4.0%,79.1*,-4.6%,-6.0%,186.2*
Cn1c(=NC(=O)c2ccco2)sc2ccccc21,-4.4%,-10.8%,31.8*,-12.1%,?,53.5*
COc1ccccc1CNc1ccc(-c2nc(C(C)C)no2)cc1[N+](=O)[O-],2.3%,/,/,/,/,/
COc1ccc(NC(=S)NC(=O)C2CCCCC2)cc1,3.2%,/,-3.0,-3.2%,-4.8%,-5.0
O=C(c1cc(COc2ccc(F)c(F)c2)on1)N1CCN(C/C=C/c2ccccc2)CC1,5.0%,-8.5%,36.7*,-4.6%,-4.4%,44.7*
N=c1ccn(CC(=O)c2ccc(-c3ccccc3)cc2)cc1,4.2%,4.7%,-0.7,?,-5.8%,-5.4
C/C(=N\NC(=O)c1ccc(Br)o1)c1cc2c(cc1NC(=O)CCC(=O)O)OCO2,-11.7%,/,18.8*,-11.1%,-8.2%,34.4*
N#Cc1cccc(NC(=O)N2CC[C@@]3(CCCN(S(=O)(=O)c4ccccc4)C3)C2)c1,5.5%,-3.0%,/,/,/,/
C/C(Cn1nnc([N+](=O)[O-])n1)=N\NC(=O)c1ccccc1,-12.4%,?,24.2*,-23.5%,1.5%,54.1*
CCOc1ccc2c(c1)nc(SCC(=O)c1cccs1)n2C,-19.2%,-13.8%,50.5*,-26.2%,-4.1%,81.3*
COc1cccc(-c2nnc3sc(CN4CCCCC4)cn23)c1,2.1%,/,/,/,/,/
CC(C)(C)c1ccc(C(=O)NCC(=O)N/N=C/c2cccnc2)cc1,3.3%,4.5%,-1.6,3.6%,2.0%,-9.4
Cc1ccc(NC2Sc3ccccc3NC2=O)cc1Cl (configuration not stated),-2.3%,-5.6%,13.1*,3.8%,5.6%,25.7
CC(C)(C)NC(=S)NCCc1ccccc1,-3.3%,0.3%,30.5*,-5.2%,-2.2%,74.8*
CC1CCCN(C(=O)c2ccc(COc3ccccc3Br)cc2)C1 (configuration not stated),4.1%,6.9%,9.1*,-28.0%,7.6%,15.3
CCc1ccc(NCc2cc3cc4c(cc3n(CC(=O)Nc3ccc(C)cc3)c2=O)OCO4)cc1,-2.7%,/,/,/,/,/
O=C(Nc1ccc(F)cc1)c1ccc(CSc2ccccc2)o1,6.7%,-8.9%,20.9*,-8.8%,1.5%,5.2
SMILES,TbPYK inhibitor,FBPA Giardia inh,Cycloheximide cs,RE007 growth inh,LmPK inh,Shiga toxin inh
COc1ccc(/C=C/C(=O)C2(O)CCCCC2)cc1OC,1.0%,0.9%,10.0,-9.3%,-2.8%,-9.3
Cc1ccc(NC(=O)CSc2nc(C3CCCC3)nc3c2c(=O)n(C)c(=O)n3C)c(C)c1,2.1%,/,/,/,/,/
O=C(Cc1ccccc1)NC1CC(=O)N(c2ccc3c(c2)OCCO3)C1 (configuration not stated),2.8%,/,/,/,/,/
CCCCCCCNC(=O)C1(CC2CC(c3cccc(Br)c3)=NO2)CCN(C(=O)OC(C)(C)C)CC1 (configuration not stated),-10.3%,-1.1%,15.2*,3.1%,-1.0%,15.4
O=c1ccc(-c2ccc([N+](=O)[O-])cc2)nn1-c1ccccc1,2.9%,3.2%,-1.7,-5.6%,0.5%,-5.3
O=C(Nc1ccc(N2CCN(Cc3ccccc3)CC2)cc1)c1ccco1,-1.6%,/,13.2*,2.1%,-0.6%,64.9*
CCCN(CCC)CCNC(=O)C1CCN(c2nc3ccc(CC)cc3s2)CC1,2.3%,/,/,/,/,/
CCc1ccc(C(=O)NCc2cccs2)s1,-0.9%,-4.6%,36.6*,4.2%,4.1%,89.2*
O=C(Nc1ccccn1)c1ccco1,2.2%,/,45.2*,-13.9%,-11.4%,97.9
CC1CCN(C(=O)c2cc3ccccc3c(=O)o2)CC1,-2.2%,3.5%,15.9,1.0%,0.2%,43.8*
O=C(Nc1ccc(Oc2ccccc2)cc1)C1CCCO1 (configuration not stated),2.3%,-5.2%,30.8*,7.2%,2.9%,190.5*
COc1cc(/C=N/NC(=O)c2cccc(C(=O)N/N=C/c3ccc(O)c(OC)c3)n2)ccc1O,4.6%,1.1%,9.6,7.3%,1.5%,19.2
COc1ccc(/C=C/c2nnc(NC(=O)CSc3ccc(C)cc3)s2)cc1,-4.6%,-3.6%,15.1*,-9.4%,1.6%,94.0*
COC(=O)N/N=C\c1ccc(OC/C=C/c2ccccc2)cc1,-5.1%,4.9%,14.7*,-11.3%,5.6%,14.2
CCc1ccc(NC(=O)CNC(=O)[C@@H]2Cc3ccccc3CN2)cc1,1.0%,/,4.5,-1.0%,8.3%,2.7
CN1CCN(c2ccccc2NC(=O)c2ccc([N+](=O)[O-])cc2Cl)CC1,0.2%,-2.2%,-2.5,9.0%,-0.7%,-13.6
Cc1[nH]c(=O)[nH]c(=O)c1S(=O)(=O)Nc1cccc(Cl)c1C,-2.8%,/,/,/,/,/
O=C(N/N=C\c1ccccc1)c1cccc(C(=O)N/N=C\c2ccccc2)n1,-0.9%,/,/,15.6%,/,/
COc1cccc2cc(-c3nc(-c4ccccc4F)no3)c(=O)oc12,-4.6%,/,/,/,/,/
CCCCn1c(-c2csc3c2CCCC3)n[nH]c1=S,?,0.8%,22.4,2.5%,12.6µM*,36.7
O=C(N/N=C/c1c(O)n(Cc2ccc(F)cc2)c(=O)[nH]c1=O)c1ccccc1,4.3%,3.4%,29.5*,2.7%,5.8%,89.2*
COc1c(C)cccc1C(=O)NCc1ccc2c(c1)OCO2,-2.5%,-2.5%,1.4,-7.0%,0.6%,-0.5
CC1=NN(c2ccccc2)C(=O)C1C(=O)c1ccccc1 (configuration not stated),-2.7%,6.0%,7.1,-14.0%,2.5%,10.1
